In PubChem BioAssay (Tox21) one finds Potency data, which are given here for eight compounds.

Structures are written as SMILES. Values without a mark were called inactive. Records with an inconclusive call do not appear. Calls of active or inactive are those of the source. Unless noted, calls follow the shape of the full dose curve.

Assay [1] in a line: Nuclear factor erythroid 2-related factor 2/antioxidant responsive element (Nrf2/ARE) small molecule agonists: qHTS cell viability counter screen in human keratinocytes (AID 1919968; active = well fitted curve in the direction sought with a large enough effect in the repeat runs; an effect the other way counts as inactive or inconclusive; also: nearly all actives have a fitted effect of over 55% in size). A digest of the protocol: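 Stably transfected HaCaT (KeratinoSens), 1,500/well. Test agents in DMSO were applied for 23 h, 37 C/5% CO2. CellTiter-Fluor was incubated 1 h before the fluorescence read.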
(In general: Quantitative high-throughput screening tests each substance at several concentrations.)

A short description of assay [2]: Nuclear factor erythroid 2-related factor 2/antioxidant responsive element (Nrf2/ARE) small molecule agonists: luciferase reporter gene qHTS assay in human keratinocytes (AID 1919969). Also: nearly all actives have a fitted effect of over 35% in size. Also: potency is read from the fitted curve at half-maximal effect. On the technique in general: A reporter such as luciferase makes a cellular process visible.
Assay [3] deals with Gonadotropin-releasing hormone receptor (Homo sapiens) (UniProt P30968). Briefly: Human gonadotropin-releasing hormone receptor (GnRHR) small molecule agonists, calcium flux assay in GnRHR-HEK293 cells (AID 1920063). Also: nearly all actives have a fitted effect of over 35% in size. A digest of the protocol: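 Stable human GnRHR HEK293 line. 18 h plating, then calcium dye for 1 h at 37 C. Agonist-mode compound addition from DMSO stocks; fluorescence monitored 3 min.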
Chain of Gonadotropin-releasing hormone receptor (Homo sapiens) (P30968 whole entry, looked up): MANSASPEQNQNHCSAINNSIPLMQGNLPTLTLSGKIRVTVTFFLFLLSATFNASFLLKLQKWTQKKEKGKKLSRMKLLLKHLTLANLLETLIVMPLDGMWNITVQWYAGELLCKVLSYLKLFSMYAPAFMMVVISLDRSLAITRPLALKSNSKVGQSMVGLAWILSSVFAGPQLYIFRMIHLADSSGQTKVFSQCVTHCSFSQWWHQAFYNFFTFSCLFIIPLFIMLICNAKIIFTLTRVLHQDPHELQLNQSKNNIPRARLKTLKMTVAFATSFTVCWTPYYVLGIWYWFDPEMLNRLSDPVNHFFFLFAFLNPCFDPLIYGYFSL

Assay [4] concerns the target KiSS-1 receptor (Homo sapiens) (UniProt Q969F8). Kind of assay: Human kisspeptin (KISS1R) small molecule agonists, calcium flux assay in KISS1R-HEK293 cells (AID 1920064; active = well fitted curve in the direction sought with a large enough effect in the repeat runs; an effect the other way counts as inactive or inconclusive). A digest of the protocol: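 After overnight (18 h) culture at 37 C/5% CO2, human KISS1R-HEK293 cells received calcium dye for 1 h, then test compound; emission at 540 nm (excitation 480 nm) was tracked for 3 min.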
(Calcium flux is commonly read through the fluorescence of an indicator in the cells.)

A short description of assay [5]: G protein-coupled receptor (GPCR) small molecule agonists, calcium flux assay: HEK293 wild type cell line counter screen (AID 1920065). The method, boiled down: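 Following 18 h incubation at 37 C/5% CO2, plates got calcium dye for 1 h; compounds, ATP or DMSO were then pinned in and fluorescence followed kinetically (480/540 nm).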
The nature of assay [6]: p53 small molecule agonists, cell-based qHTS assay with human liver microsomes: qHTS cell viability counter screen (AID 1963579). Also: nearly all actives have a fitted effect of over 45% in size. The method, boiled down:
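Metabolic activation used human liver microsomes and NADPH, both 0.5 mg/mL final, over 16 hours at 37 C on p53RE-bla cells (4,000/well). Cytotoxicity measured by CellTiter-Glo luminescence, 30 min at room temperature.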

Assay [7] can be described thus: p53 small molecule agonists, cell-based qHTS assay with rat liver microsomes: qHTS cell viability counter screen (AID 1963580). Also: nearly all actives have a fitted effect of over 45% in size. The method, boiled down:
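After the beta-lactamase ratio was read, CellTiter-Glo was added to the same wells and luminescence measured at 30 min; cells had been treated 16 h at 37 C with compounds, rat liver microsomes and NADPH (0.5 mg/mL final each).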

Assay [8] is described as follows: p53 small molecule agonists, cell-based qHTS assay: qHTS cell viability counter screen (AID 1963581). Also: nearly all actives have a fitted effect of over 45% in size. A digest of the protocol:
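qHTS counter screen: 16 h compound exposure at 37 C of p53RE-bla HCT-116 cells (4,000 per well, seeded 5 h prior), cell viability by ATP luminescence.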

Assay [9] has as its target 5-hydroxytryptamine receptor 2A (Homo sapiens) (UniProt P28223). Briefly: 5-hydroxytryptamine receptor 2A (HTR2A) small molecule antagonists, cell-based qHTS assay (AID 1963586). Also: nearly all actives have a fitted effect of over 45% in size. A digest of the protocol:
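CHO cells stably expressing human HTR2A were plated for 18 h at 37 C, then loaded with calcium dye for 1 h. Compounds were preincubated 5 min at room temperature before DOI (4 nM solution) was added. Kinetic fluorescence was read for 3 min.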

For assay [10] the target is unchanged. Kind of assay: 5-hydroxytryptamine receptor 2A (HTR2A) small molecule agonists, cell-based qHTS assay (AID 1963587). Also: nearly all actives have a fitted effect of over 30% in size. A digest of the protocol: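 CHO cells stably expressing human HTR2A, plated 18 h, loaded with calcium dye 1 h at 37 C. Agonist mode: compounds added and intracellular calcium fluorescence recorded kinetically for 2 min at 1 sec intervals.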
The target of assay [11] is Muscarinic acetylcholine receptor M1 (Homo sapiens) (UniProt P11229). Briefly: Cholinergic receptor muscarinic 1 (CHRM1) small molecule antagonists, cell-based qHTS assay (AID 1963588). Also: nearly all actives have a fitted effect of over 40% in size. A digest of the protocol:
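Compounds were tested at 15 concentrations in three independent runs. Dye-loaded CHRM1-CHO cells were exposed 5 min at room temperature before stimulation by acetylcholine added at 50nM. Intracellular calcium was read kinetically on FDSS for 3 min.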

Assay [12] has the same target. Kind of assay: Cholinergic receptor muscarinic 1 (CHRM1) small molecule agonists, cell-based qHTS assay (AID 1963589). Also: nearly all actives have a fitted effect of over 35% in size. The method, boiled down: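 Kinetic fluorescence (1 s intervals) of calcium-sensitive dye in human M1 CHO cells after compound addition; cells pre-incubated 18 h at 37 C/5% CO2 and dye-loaded 1 h.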
The nature of assay [13]: cAMP Responsive Elements (CRE) small molecule agonists, cell-based qHTS assay (AID 1963590). The method, boiled down:
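Test agents in DMSO were incubated 3 h at 37 C/5% CO2 with CRE-bla HEK 293T cells seeded 18 h earlier; LiveBLAzer B/G FRET substrate was added and read after 2 h at room temperature.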

For assay [14], the target named is Beta-2 adrenergic receptor (Homo sapiens) (UniProt P07550). Briefly: Adrenergic beta2 receptor (ADRB2) small molecule antagonists, cell-based qHTS assay (AID 1963592). Also: series mostly up to about 92 µM; nearly all actives have a fitted effect of over 50% in size. A digest of the protocol:
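Assay format: CHO-ADRB2 cells, 18-20hr seeding at 37C/5% CO2, then compound plus 1nM isoproterenol agonist mix for 0.5hr RT. Homogeneous time-resolved fluorescence cAMP detection after 1hr, expressed as 665/615 nm ratio.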

The target of assay [15] is D(2) dopamine receptor (Homo sapiens) (UniProt P14416). Kind of assay: Dopamine D2 receptor (DRD2) small molecule agonists, cell-based qHTS assay (AID 1963594). Also: nearly all actives have a fitted effect of over 35% in size. The method, boiled down:
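HEK293 cells stably expressing human DRD2, pre-treated with PDE inhibitor Ro20-1724 (0.1 mM final) and compound 10 min at room temperature, then stimulated with NKH477 (200nM […]) for 30 min. cAMP read by HTRF (665/620 nm).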

For assay [16], the target named is Beta-2 adrenergic receptor (Homo sapiens) (UniProt P07550). Kind of assay: Adrenergic beta2 receptor (ADRB2) small molecule agonists, cell-based qHTS assay (AID 1963593).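 Also: CHO cells stably overexpressing human ADRB2.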 The method, boiled down: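 CHO cells stably over-expressing ADRB2 were plated overnight at 37C, then dosed with compounds plus a stimulation mix containing 100uM IBMX and 25uM Ro-20-1724 for 0.5hr at room temperature. cAMP was measured by HTRF competition, 1hr.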
Chain of Beta-2 adrenergic receptor (Homo sapiens) (P07550 whole entry, looked up): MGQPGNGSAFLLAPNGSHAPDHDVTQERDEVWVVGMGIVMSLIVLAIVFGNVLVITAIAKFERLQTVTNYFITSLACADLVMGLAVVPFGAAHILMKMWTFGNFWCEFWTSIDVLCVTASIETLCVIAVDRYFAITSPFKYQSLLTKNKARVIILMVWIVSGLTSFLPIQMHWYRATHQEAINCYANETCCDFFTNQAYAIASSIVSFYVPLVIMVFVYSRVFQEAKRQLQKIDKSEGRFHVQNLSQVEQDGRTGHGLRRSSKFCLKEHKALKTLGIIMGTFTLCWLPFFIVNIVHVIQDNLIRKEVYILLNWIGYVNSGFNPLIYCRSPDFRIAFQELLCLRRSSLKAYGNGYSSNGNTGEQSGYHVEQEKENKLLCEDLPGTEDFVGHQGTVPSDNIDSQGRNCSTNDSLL

For assay [17], the target named is D(2) dopamine receptor (Homo sapiens) (UniProt P14416). Briefly: Dopamine D2 receptor (DRD2) small molecule antagonists, cell-based qHTS assay (AID 1963595; active = well fitted inhibition curve with a large enough effect in the signal ratio in the repeat runs, with a control signal flat; the % refers to the signal ratio). A digest of the protocol: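 Antagonism was scored as restored cAMP in HEK293-DRD2 cells. These cells were stimulated with 200 nM NKH477 and 12 nM quinpirole for 30 min at room temperature, in the presence of 0.1 mM Ro20-1724.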
Chain of D(2) dopamine receptor (Homo sapiens) (P14416 whole entry, looked up): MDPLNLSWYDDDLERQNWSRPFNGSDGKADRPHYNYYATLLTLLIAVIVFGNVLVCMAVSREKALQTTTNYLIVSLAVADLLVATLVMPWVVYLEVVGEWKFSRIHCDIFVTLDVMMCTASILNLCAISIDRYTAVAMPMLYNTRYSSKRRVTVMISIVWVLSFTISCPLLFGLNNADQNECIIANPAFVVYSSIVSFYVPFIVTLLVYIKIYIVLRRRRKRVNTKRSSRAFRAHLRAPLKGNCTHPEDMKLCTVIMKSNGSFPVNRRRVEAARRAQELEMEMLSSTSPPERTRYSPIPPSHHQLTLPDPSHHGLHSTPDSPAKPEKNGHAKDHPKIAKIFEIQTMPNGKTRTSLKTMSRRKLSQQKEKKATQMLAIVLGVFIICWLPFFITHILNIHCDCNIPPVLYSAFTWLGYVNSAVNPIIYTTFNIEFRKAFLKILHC

The nature of assay [18]: cAMP Responsive Elements (CRE) small molecule antagonists, cell-based qHTS assay (AID 1963591; active = well fitted inhibition curve with a large enough effect in the signal ratio in the repeat runs, not every such curve was filed as active; the % refers to the signal ratio). The method, boiled down:
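Reporter line CRE-bla HEK 293T in dialyzed-FBS DMEM; cells preincubated 18 h, treated 3 h with compound plus NKH477 (0.25 uM final); LiveBLAzer FRET, 2 h RT.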

Chain of KiSS-1 receptor (Homo sapiens) (Q969F8 whole entry, looked up): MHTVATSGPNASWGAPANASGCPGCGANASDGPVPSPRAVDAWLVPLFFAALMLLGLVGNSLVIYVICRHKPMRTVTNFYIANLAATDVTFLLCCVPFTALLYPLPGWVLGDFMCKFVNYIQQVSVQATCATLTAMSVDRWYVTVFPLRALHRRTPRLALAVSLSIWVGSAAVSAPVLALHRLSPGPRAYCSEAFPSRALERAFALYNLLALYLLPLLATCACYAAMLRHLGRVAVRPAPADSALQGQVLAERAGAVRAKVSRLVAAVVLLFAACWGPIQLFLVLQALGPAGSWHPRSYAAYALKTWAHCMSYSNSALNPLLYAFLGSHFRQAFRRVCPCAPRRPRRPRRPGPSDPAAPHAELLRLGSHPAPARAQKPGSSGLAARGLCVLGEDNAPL
Chain of Muscarinic acetylcholine receptor M1 (Homo sapiens) (P11229 whole entry, looked up): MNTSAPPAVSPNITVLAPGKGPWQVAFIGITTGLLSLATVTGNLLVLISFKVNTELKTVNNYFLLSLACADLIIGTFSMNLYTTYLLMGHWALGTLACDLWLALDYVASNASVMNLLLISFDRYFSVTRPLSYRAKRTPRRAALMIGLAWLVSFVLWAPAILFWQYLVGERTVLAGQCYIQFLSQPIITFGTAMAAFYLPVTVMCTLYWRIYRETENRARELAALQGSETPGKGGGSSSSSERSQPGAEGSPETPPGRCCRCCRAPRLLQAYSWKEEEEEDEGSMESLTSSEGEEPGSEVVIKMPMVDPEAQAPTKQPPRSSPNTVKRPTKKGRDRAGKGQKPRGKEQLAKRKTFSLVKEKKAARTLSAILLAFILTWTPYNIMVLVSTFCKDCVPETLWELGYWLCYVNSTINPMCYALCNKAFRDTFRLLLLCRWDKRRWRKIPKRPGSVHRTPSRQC
Chain of 5-hydroxytryptamine receptor 2A (Homo sapiens) (P28223 whole entry, looked up): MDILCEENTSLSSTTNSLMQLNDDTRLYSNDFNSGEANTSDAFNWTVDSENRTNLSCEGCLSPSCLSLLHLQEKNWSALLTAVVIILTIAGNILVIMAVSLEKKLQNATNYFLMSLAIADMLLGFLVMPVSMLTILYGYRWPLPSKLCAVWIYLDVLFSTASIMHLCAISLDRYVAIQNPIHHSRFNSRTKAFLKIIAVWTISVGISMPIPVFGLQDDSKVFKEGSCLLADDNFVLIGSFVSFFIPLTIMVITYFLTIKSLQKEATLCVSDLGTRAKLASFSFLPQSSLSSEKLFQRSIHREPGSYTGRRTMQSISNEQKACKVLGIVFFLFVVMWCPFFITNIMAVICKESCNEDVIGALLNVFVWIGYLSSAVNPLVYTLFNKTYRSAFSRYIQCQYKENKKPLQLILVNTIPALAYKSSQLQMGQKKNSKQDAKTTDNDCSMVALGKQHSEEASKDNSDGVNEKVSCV

As for `CCCCC(CC)COC(=O)c1ccccc1` (configuration not stated), the Potency result in assay [1], in assay [2], in [3], in [4], in [5] and in assay [6] was “inactive” each time. Moreover, the Potency entry in [7], in assay [8], in assay [9], in [10], in [11] and in assay [12] was “inactive” each time. The Potency result in [13], in assay [14] and in assay [15] was “inactive” throughout.

Take `CC(C)(C)OC(=O)c1ccc(O)cc1`: the Potency result in assay [1], in [3], in assay [4], in assay [5], in assay [6] and in [7] was “inactive” in each case. Moreover, the Potency result in [8], in [9], in [10], in [11], in assay [12] and in assay [13] was “inactive” throughout. In addition, the Potency entry in assay [14], in [16], in assay [15] and in assay [17] was “inactive” throughout. Further, the Potency in assay [2] is 61.1 µM (active).

Regarding `NC(=O)c1cc[n+](CC2=C(C(=O)[O-])N3C(=O)[C@@H](NC(=O)Cc4cccs4)[C@H]3SC2)cc1`, the Potency entry in assay [1], in [2], in [3], in [4], in [5] and in assay [6] was “inactive” each time. In addition, the Potency entry in assay [7], in assay [8], in [9], in assay [10], in assay [11] and in assay [12] was “inactive” in each case. Moreover, the Potency entry in assay [18], in assay [14] and in assay [17] was “inactive” in each case.

In the case of `Cc1ccccc1Br`, the Potency result in assay [1], in [2], in assay [3], in assay [4], in assay [5] and in assay [6] was “inactive” throughout. Besides, the Potency result in assay [7], in assay [8], in assay [9], in assay [10], in assay [11] and in [12] was “inactive” in each case. Moreover, the Potency result in [18], in assay [14], in assay [16], in [15] and in assay [17] was “inactive” each time.

For `CC(C)=CC=O`, the Potency entry in [1], in assay [2], in assay [3], in assay [4], in assay [5] and in assay [6] was “inactive” each time. Besides, the Potency result in assay [7], in assay [8], in assay [9], in assay [10], in assay [11] and in assay [12] was “inactive” each time. The Potency entry in [13], in assay [14], in assay [16] and in assay [17] was “inactive” throughout.

Regarding `CCCNCCC`, the Potency entry in assay [1], in assay [2], in assay [3], in [4], in assay [5] and in assay [6] was “inactive” in each case. The Potency result in assay [7], in assay [8], in assay [9], in [10], in assay [11] and in assay [12] was “inactive” each time. In addition, the Potency entry in assay [13], in [14], in assay [15] and in assay [17] was “inactive” throughout.

`Cc1ccc(C#N)cc1`: the Potency entry in [1], in [2], in assay [3], in [4], in assay [5] and in assay [6] was “inactive” each time. The Potency result in assay [7], in assay [8], in assay [9], in assay [10], in [11] and in [12] was “inactive” throughout. For the same compound, the Potency entry in [13], in assay [14], in assay [15] and in assay [17] was “inactive” in each case.

For the compound `CC(C)c1ccc2ncccc2c1`, the Potency entry in [1], in assay [2], in [3], in assay [4], in assay [5] and in assay [6] was “inactive” throughout. The Potency entry in [7], in assay [8], in assay [9], in assay [10], in assay [11] and in [12] was “inactive” in each case. Besides, the Potency result in assay [13], in assay [15] and in assay [17] was “inactive” in each case.
